PubChem BioAssay (NCI)
The panel holds about 83,000 compounds, 20% with a hit somewhere; the sample as a whole holds those more often.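 Negative percent growth values reflect cell death: -40 means 40% of the cells present at the start died, and -100 means all died.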 Unmarked numbers belong to inactive results. Calls of active or inactive are those of the source. Rule for the calls: active = growth percent below 10; inactive = the rest.

The molecules below were run on HL-60(TB) leukemia (assay: NCI-60 one-dose screen, 48 h (100 = growth as untreated, 0 = no growth, -100 = all killed)). Conditions: 10 µM unless noted.

Structure (SMILES)	growth
Cc1nn(-c2ccccc2)c(N2CCCCC2)c1/C=N/NC(=O)Cn1c(=O)sc2ccccc21	69.9%
CCC(=O)Nc1nnc(Cc2ccc(OC)c(OC)c2)s1	53.2%
CCOc1ccc(-n2cc(-c3ccc(N(C)C)cc3)[n+]3c2CCCCC3)cc1	-0.266% (active)
C[C@]1(CO)C[C@@H](O)C[C@]2(C)[C@@H]1CC[C@@]13C[C@@H]4[C@@H](C[C@H]12)[C@]4(C)C3	103%
CCOC(=O)c1c(C(F)(F)F)n([O-])c2ccc(OC)cc2[n+]1=O	-9.6% (active)
Cc1ccc2c(/C=C/C(=O)c3cc(CN4CCOCC4)c(O)c4nc(C)ccc34)cc(CN3CCOCC3)c(O)c2n1	-25.2% (active)
O=C(Nc1ccccn1)[C@H](O)[C@@H](O)C(=O)N1CCOCC1	116%
NC(CCl)=NCC12CC3CC(CC(C3)C1)C2	-30.2% (active)
CN1CCN(c2ccc3cc(-c4nc5ccccc5[nH]4)c(=O)oc3c2)CC1	73%
O=C1OC(c2ccc(-c3ccccc3)cc2)=C/C1=C/C=C/c1ccccc1	90.5%
CN1CCN(Cc2ccc(NC(=O)c3[nH]ncc3Nc3ncnc4sc5c(c34)CCCC5)cc2)CC1	-67.4% (active)
CN(C)CCS(=O)(=O)Nc1cc(-c2ccc3ncnc(Nc4ccc(F)c(Cl)c4)c3c2)cnc1Cl	-15% (active)
CC(=O)c1sc(-c2ccccc2)cc1N	83.6%
FC(F)(F)c1ccc2c(c1)Sc1ccccc1N2	72.6%
ClC1=NC(Cl)C(Cl)=N/C1=N\c1ncn[nH]1 (stereo unspecified)	-64.6% (active)
CN(C(=O)c1ccccc1)N(C)C(=O)c1ccccc1	92.8%
N#Cc1c(-c2ccc(Cl)cc2)nc(NN=Cc2ccco2)nc1N1CCOCC1	108%
O=c1ccc2nc(-c3ccccc3)nn(-c3ccccc3)c-2c1	-45.5% (active)
CCN1CCN(CCNc2nccc(-c3c(-c4cccc(OC)c4)nc4occn34)n2)S1(=O)=O	119%
CC(C)CC(NC(=O)CN(Cc1ccccc1)S(C)(=O)=O)C(=O)O (stereo unspecified)	94.8%
CO[C@H]1NC(=O)N(S(=O)(=O)c2ccc(Cl)cc2)[C@@H]1OC	105%
O=c1c2ccccc2[nH]n1Cc1ccc2c(c1)OCO2	98.4%
CCCCNP1(NCCCC)=NP(NCCCC)(NCCCC)=NP(NCCCC)(NCCCC)=NP(NCCCC)(NCCCC)=N1	-59.3% (active)
COc1cccc2c1C(=O)c1c(O)c3c(c(O)c1C2=O)C[C@@](O)(C(=O)COC(=O)c1ccccc1)C[C@@H]3OC1CC(N)C(O)C(C)O1 (stereo partly specified)	-74.8% (active)
OCCNc1nc(NCCO)nc(Nc2ccc(C3=NN(c4cc(Cl)cc(Cl)c4)C(c4ccccc4)C3)cc2)n1 (stereo unspecified)	61.7%
Cc1cc(N/C=c2\sc3ncnn3c2=O)no1	111%
